Source: PubChem BioAssay AID602393 (Broad Institute, 2012)
Screen size: about 350,000 compounds; about 7,000 (2%) were called active. The list comes from a sample in which actives are over-represented; it also holds similar structures and randomly drawn compounds. Unmarked numbers belong to inactive results. No stated cut-off is given here; in the data, active means activation above about 40%; inconclusive means no clear call, values can overlap the other calls; inactive means below that.

assay: Bmi1 luciferase reporter increase in mESCs, primary screen, esBAF inhibitor project, mouse ES cells, Bmi1 luciferase knock-in, single point (AID 602393); conditions: 24 h, at 12.5 µM, stronger effect = higher value, 100% = twice the neutral-well signal;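 further: 0% = median of the plate's neutral control wells and 100% = double that signal; a rise in the Bmi1 reporter signal indicates esBAF inhibition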

Compound	reporter increase
CNS(=O)(=O)c1ccc(NC(=O)Nc2ccc3c(c2)OCO3)cc1	52.5% (active)
CS(=O)(=O)Nc1ccc2c(c1)[C@H]1C[C@H](CC(=O)NCc3ccc(Oc4ccccc4)cc3)O[C@H](CO)[C@H]1O2	7.43%
C/C=C/c1ccc([C@H]2[C@@H](CO)N(C(C)=O)[C@H]2CN(C)S(C)(=O)=O)cc1	-4.53%
CCCNC(=O)N1C[C@H](O)COC[C@H]2O[C@@H](CC(=O)NCc3ccncn3)CC[C@@H]21	-2.02%
O=C(NCc1ccccc1Cl)C1CCCO1 (stereo not given)	-4.1%
C[C@@H]1CN([C@H](C)CO)S(=O)(=O)c2ccc(-c3cccc(F)c3)cc2O[C@H]1CN(C)S(=O)(=O)c1ccc(F)cc1	10%
C[C@H](NC(=O)C[C@@H]1CC[C@@H]2[C@H](COC[C@@H](O)CN2C(=O)Nc2cc(Cl)cc(Cl)c2)O1)c1ccccc1	-3.61%
Clc1ccc(CN2CCCCCC2)cc1Cl	-0.902%
C[C@H](CO)N1C[C@H](C)[C@H](CN(C)Cc2ccccn2)Oc2ncc(C#CCc3ccccc3)cc2C1=O	-3.58%
Cc1cc(C)cc(NC(=O)NC2CCCCCCC2)c1	15.2%
O=C(N/N=C\c1cccc(Br)c1)c1ccccc1-n1cccc1	3.44%
O=C(c1cc2c(s1)CCC2)N1CCN(c2ccccc2)CC1	6.19%
O=C(Nc1ccccc1C(=O)Nc1ccncc1)c1ccc([N+](=O)[O-])cc1	-2.66%
COc1ccc(NC(=O)N[C@H]2CC[C@@H](CCNS(=O)(=O)c3cccc(Cl)c3)O[C@H]2CO)cc1	1.55%
CSc1ccc(CNC(=O)c2ccc(NC(=O)C3=CSCCO3)cc2)cc1	15.9%
C[C@H]1CCCCO[C@@H](CN(C)Cc2ccc(C(=O)O)cc2)[C@@H](C)CN([C@@H](C)CO)C(=O)c2cc(NS(C)(=O)=O)ccc2O1	-4.29%
Cc1cc(C(=O)Nc2nnc(C3CC3)s2)c(C)s1	62.3% (active)
COc1ccccc1-c1cnc2c(c1)C(=O)N([C@H](C)CO)C[C@H](C)[C@H](CN(C)Cc1cccnc1)O2	-8.49%
CC(Cc1cccs1)NC(=O)NC1CCCCC1 (stereo not given)	17.1%
O=C(C[C@H]1C[C@H]2c3cc(NC(=O)C4CCOCC4)ccc3O[C@H]2[C@@H](CO)O1)NCC1CC1	0.385%
COc1ccccc1Nc1ncc(C(C)=O)c(C)n1	43.9% (active)
CN1C(=O)c2cc(NC(=O)Nc3ccccc3F)ccc2OC[C@H]2O[C@@H](CC(=O)Nc3cccc(Cl)c3)CC[C@@H]21	20.4%
COc1ccccc1S(=O)(=O)Nc1ccc2c(c1)C(=O)N(C)C[C@H](OC)[C@H](C)CN[C@H](C)CO2	-6.13%
O=C(CCc1ccccc1)NNC(=O)COc1ccc(Cl)cc1	-7.85%
C[C@@H]1CN([C@H](C)CO)C(=O)c2cc(C#CC3(O)CCCC3)cnc2O[C@H]1CN(C)Cc1ccncc1	-2.58%
CC(C)NC(=O)N(C)C[C@@H]1Oc2ncc(C#CC3CC3)cc2C(=O)N([C@@H](C)CO)C[C@H]1C	5.43%
O=C(C[C@H]1C=C[C@H](NC(=O)Cc2ccccn2)[C@@H](CO)O1)NCCc1ccccc1	-5.91%
O=C(NCCC1CCCCN1S(=O)(=O)c1ccccc1)C(=O)NCC1CCCO1 (stereo not given)	-3.85%

Compound	reporter increase
COCC#Cc1ccc2c(c1)O[C@H](CN(C)C(=O)C1CCOCC1)[C@@H](C)CN([C@@H](C)CO)S2(=O)=O	5.12%
Cc1ccc(NC(=O)C2CC(=O)N(c3ccc4c(c3)OCCO4)C2)cc1S(=O)(=O)N1CCCCCC1 (stereo not given)	1.1%
O=C(Nc1ccccc1)Nc1ccc2c(c1)[C@@H]1C[C@@H](CC(=O)N3CCCCC3)O[C@H](CO)[C@@H]1O2	-0.639%
Cc1ccc(O)c(NC(=O)c2cc(-c3ccco3)on2)c1	69.9% (active)
COc1ccccc1CNC(=O)COC(=O)c1sc(C)nc1C	6.65%
CCc1cccc(C)c1NC(=O)COC(=O)CC1CCCC1	2.51%
O=C(C1CCC(=O)N(C2CC2)C1)N1CCN(c2ccc(Cl)cc2)CC1 (stereo not given)	-7.88%
CCOC(=O)C1(Cc2ccccc2C)CCCN(C(=O)CCc2c(C)noc2C)C1 (stereo not given)	4.36%
CC(C)C#Cc1cnc2c(c1)C(=O)N([C@@H](C)CO)C[C@@H](C)[C@H](CN(C)C(=O)CCN1CCCCC1)O2	0.29%
CCOC(=O)C1(C)CCCN(C(=O)c2cccc(Cl)c2)C1 (stereo not given)	-1.3%
Cc1csc(NC(=O)NC2(C(F)(F)F)Oc3ccccc3O2)n1	-3.69%
COc1cc(C=O)c(Br)cc1OCC(=O)NCc1ccccc1	0.717%
C[C@H](NC(=O)C[C@H]1C=C[C@@H](NC(=O)C2CCOCC2)[C@@H](CO)O1)c1ccccc1	1.15%
O=C(C[C@@H]1CC[C@H](NC(=O)Nc2cc(F)ccc2F)[C@H](CO)O1)NCc1ccncn1	4.9%
Cc1nonc1C(=O)N/N=C/c1ccc(O)cc1	50.7% (active)
CO[C@@H]1CN(C)C(=O)c2cc(NS(C)(=O)=O)ccc2OC[C@H](C)N(C(=O)C2CC2)C[C@@H]1C	0.928%
Cc1ccc(C(=O)COC(=O)c2cccc(N3C(=O)c4c(C)nc5ccccc5c4C3=O)c2)cc1C	21.8% (active)
Cc1nc2ccc(C(=O)N/N=C/c3ccc(O)cc3)cc2[nH]1	-6.33%
CCOC(=O)c1c(C)[nH]c(C(=O)OCC(=O)N2CCCC2=O)c1C	47% (active)
COc1ccc2cc(C(=O)O)n(CC(=O)c3ccccc3)c2c1	-1.55%
COc1ccc(C(=O)NC2CC(C)(C)NC(C)(C)C2)cc1OC	0.227%
O=C(OCc1nnc(-c2ccccc2)o1)c1cc(=O)[nH]c2ccccc12	-2.08%
COc1cc(/C=C(\C#N)c2nc3ccccc3[nH]2)ccc1O	54.9% (active)
O=C(Nc1ccc2ccccc2c1[N+](=O)[O-])c1ccccc1	114% (active)
Cc1ccc(C)c(S(=O)(=O)N2CCCOC2CNC(=O)C(=O)NC2CCCCC2)c1 (stereo not given)	51.3% (active)
CCn1c(Cc2cccs2)nnc1SCC(=O)c1ccc(C)cc1	25.1%
O=C(Cc1ccc(Cl)cc1)c1ccccc1	61.9% (active)
